Screens from PubChem.
L929 necroptosis: inhibitors of zVAD-triggered necroptosis, primary screen, L929 cells | L929 zVAD necroptosis rescue, ATP luminescence, 24 h; with zVAD 60 µM | viability rescue, % at 10 µM | 220,000 compounds, 0.38% hits | AID 1377, 2008;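 active = activation, scaled between plate controls, above about 75%, limit read from the data; inactive = activation under that limit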;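 also: 0% = zVAD with DMSO and 100% = DMSO alone without zVAD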
Mcl1 Bid PPI: Mcl-1/Bid binding inhibitors, primary screen, biochemical, TR-FRET, 1536-well; TR-FRET Mcl-1/Bid-Dy647 peptide binding; inhibition, % at 21.7 µM; 220,000 compounds, 0.97% hits; AID 1021, 2008;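 active = compounds that cut the binding signal by more than half at the single screening dose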;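 also: His-tagged Mcl-1 with europium anti-His antibody binding Bid BH3 peptide; 0% = Mcl-1 plus peptide wells and 100% = peptide-only wells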
Target sequence (Q07820 whole entry, looked up): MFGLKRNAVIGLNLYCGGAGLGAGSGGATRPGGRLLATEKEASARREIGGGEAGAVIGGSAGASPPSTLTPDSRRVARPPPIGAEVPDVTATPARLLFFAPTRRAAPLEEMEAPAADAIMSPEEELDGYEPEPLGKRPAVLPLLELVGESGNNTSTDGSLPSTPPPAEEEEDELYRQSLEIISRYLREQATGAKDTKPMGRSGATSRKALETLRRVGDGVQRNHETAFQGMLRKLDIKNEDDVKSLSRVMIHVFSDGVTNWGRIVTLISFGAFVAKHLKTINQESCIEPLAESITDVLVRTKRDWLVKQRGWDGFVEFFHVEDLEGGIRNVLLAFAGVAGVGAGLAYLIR
Mcl-1 Bim block: inhibitors of Bim peptide binding to Mcl-1, primary screen, biochemical, bead-based flow cytometry, multiplex; Induced myeloid leukemia cell differentiation protein Mcl-1 (Homo sapiens), Q07820; Bim peptide-Mcl-1 binding; inhibition, % at 10 µM; 190,000 compounds, 0.1% hits; AID 1009, 2008; in the data active = inhibition above about 40%;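 also: 0% = no compound tracer wells and 100% = peptide blocker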
TNF necrop inh: inhibitors of TNF-alpha triggered necroptosis, primary screen, cell-based, Jurkat FADD-/-, single concentration; AID 463075, 2010; activation (protection from cell death), % at 10 µM; 220,000 compounds, 0.068% hits; Jurkat FADD-/- TNF necroptosis rescue, ATP luminescence, 24 h; 0 = TNF only, 100 = no-TNF cells;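 active = activation, meaning protection from cell death, of at least 50% relative to plate controls; inactive = activation below 50%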;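 also: necroptosis triggered by 40 ng/mL TNF-alpha added together with compound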
m-calpain inh: inhibitors of pig calpain II, primary screen, biochemical, fluorogenic peptide substrate, 1536-well; purified calpain II, 30 min; inhibition, % at 16 µM; 220,000 compounds, 0.37% hits;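 active = inhibition above about 50%, limit read from the data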
Mcl1-Noxa inh: Mcl-1/Noxa binding inhibitors, primary screen, biochemical, TR-FRET, 1536-well. inhibition, % at 21.7 µM. Induced myeloid leukemia cell differentiation protein Mcl-1 (Homo sapiens), Q07820. AID 1022, 2008. TR-FRET Mcl-1/Noxa peptide binding, 2 h. 220,000 compounds, 1.5% hits;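 active = compounds that cut the protein-peptide binding signal by more than 50% relative to plate controls in a single-dose test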;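 also: His-tagged Mcl-1 with rhodamine Noxa BH3 peptide and terbium anti-His antibody; 0% = Mcl-1 plus Noxa peptide wells and 100% = peptide-only wells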
* marks the source's active call; other numbers are inactive results. In the library only some 2.8% were active in any assay of this set; here they are far more common.

What do the screens show for `Cc1cccc(C)c1NC(=O)COC(=O)c1cccnc1`?
L929 necroptosis: 11; Mcl1 Bid PPI: -18; Mcl-1 Bim block: -1; TNF necrop inh: 0; m-calpain inh: -28; Mcl1-Noxa inh: 56*

What do the screens show for `COc1ccc(/C=C/CN2CCN(Cc3ccc(F)cc3)C(CCO)C2)cc1` (centres undefined)?
L929 necroptosis: 2; Mcl1 Bid PPI: -34; Mcl-1 Bim block: 0; TNF necrop inh: 2; m-calpain inh: -21; Mcl1-Noxa inh: -2

Results for O=C(CCl)Nc1cc2[nH]c(=O)[nH]c2cc1Br ?
L929 necroptosis: 71; Mcl1 Bid PPI: -17; Mcl-1 Bim block: 3; TNF necrop inh: 0; m-calpain inh: -40; Mcl1-Noxa inh: 51*

What do the screens show for `COc1ccc2c(c1)c(=O)oc1cc(OCC(=O)N3CCC(C)CC3)ccc12`?
L929 necroptosis: -1; Mcl1 Bid PPI: 2; Mcl-1 Bim block: 0; TNF necrop inh: -1; m-calpain inh: -239; Mcl1-Noxa inh: 36

Results for COc1ccc2[nH]c3c(C)c4ccncc4c(C)c3c2c1 ?
L929 necroptosis: 55; Mcl1 Bid PPI: -10; TNF necrop inh: -31; m-calpain inh: -25; Mcl1-Noxa inh: 86*

Results for Cc1ccc(C)c(NC(=O)Cc2ccc(S(=O)(=O)N3CCCCC3)s2)c1 ?
L929 necroptosis: 0; Mcl1 Bid PPI: -4; Mcl-1 Bim block: 30; TNF necrop inh: 3; m-calpain inh: 15; Mcl1-Noxa inh: 0

Results for C=CCn1cc(/C=N/NC(=O)COc2cccc3cccnc23)c2ccccc21 ?
L929 necroptosis: 3; Mcl1 Bid PPI: 89*; Mcl-1 Bim block: 0; TNF necrop inh: 4; m-calpain inh: 10; Mcl1-Noxa inh: 66*

What do the screens show for `N/C(=N\OC(=O)COc1ccc2ccccc2c1)c1ccncc1`?
L929 necroptosis: 4; Mcl1 Bid PPI: -13; Mcl-1 Bim block: 3; TNF necrop inh: 0; m-calpain inh: 25; Mcl1-Noxa inh: 1

How did CCC(=O)Nc1ccc(Cl)c(NC(=S)NC(=O)c2cc3ccccc3o2)c1 do in these assays?
L929 necroptosis: 1; Mcl1 Bid PPI: 4; Mcl-1 Bim block: 4; TNF necrop inh: 3; m-calpain inh: 51*; Mcl1-Noxa inh: 26

Results for COC(=O)CSc1nc(C)c(C)c(C)c1C(N)=O ?
L929 necroptosis: 3; Mcl1 Bid PPI: 70*; Mcl-1 Bim block: 0; TNF necrop inh: -1; m-calpain inh: -20; Mcl1-Noxa inh: 25

Results for O=C(NCCN1C(=O)S/C(=C\c2ccc(Cl)c(Cl)c2)C1=O)c1cnccn1 ?
L929 necroptosis: 0; Mcl1 Bid PPI: -23; Mcl-1 Bim block: 2; TNF necrop inh: 0; m-calpain inh: -19; Mcl1-Noxa inh: 58*

Results for Cc1oc2c(O)c(O)ccc2c(=O)c1-c1ccccc1 ?
L929 necroptosis: 0; Mcl1 Bid PPI: -38; TNF necrop inh: -9; m-calpain inh: 7; Mcl1-Noxa inh: 71*

Results for CCC(=O)n1nc(-c2cccnc2)nc1NCc1ccc(F)cc1 ?
L929 necroptosis: 72; Mcl1 Bid PPI: -1; Mcl-1 Bim block: -3; TNF necrop inh: 2; m-calpain inh: -28; Mcl1-Noxa inh: 15

Results for CC1(C)CC(=O)C/C(=N\NC(=O)CCc2ccc(S(=O)(=O)N3CCOCC3)cc2)C1 ?
L929 necroptosis: 2; Mcl1 Bid PPI: -30; Mcl-1 Bim block: -4; TNF necrop inh: 0; m-calpain inh: -16; Mcl1-Noxa inh: -7

What do the screens show for `Cc1nn(CCCC(=O)Nc2nccs2)c(C)c1[N+](=O)[O-]`?
L929 necroptosis: 6; Mcl1 Bid PPI: -10; Mcl-1 Bim block: -4; TNF necrop inh: 1; m-calpain inh: 19; Mcl1-Noxa inh: 15

What do the screens show for `CCCn1c(SCC(=O)N2CCCC(C)C2)nnc1-c1ccccn1` (centres undefined)?
L929 necroptosis: 0; Mcl1 Bid PPI: -30; Mcl-1 Bim block: -2; TNF necrop inh: 1; m-calpain inh: -8; Mcl1-Noxa inh: -4
